Bioassay records (PubChem)
Coupling enz = counter-screen for Giardia aldolase inhibitors: coupling enzyme system | 290,000 compounds, 0.67% hits | coupling enzyme system counterscreen, AmpLite Red fluorescence | activity change, negative = inhibition, % at 58.2 µM, hits read low | AID 2472; in the data active = activity change below about -30%
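Counterscreen of the coupled detection system alone, without aldolase: glyceraldehyde-3-phosphate coupling enzymes plus AmpLite Red readout. Compounds at 57.5 uM final, 10 min RT preincubation, 20 min RT reaction, fluorescence 525/598 nm.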
Tau FP inhib = inhibitors of human tau fibril formation. K18 P301L tau heparin fibrillization, Alexa594 FP, 6 h. Potency, µM (highest dose often 57.7 µM), without a hit: at the top dose activity, negative = inhibition, most hits filed as inhibitors. 280,000 compounds, 0.39% hits. P10636; note: potency is the fitted concentration of half-maximal effect; nearly all actives have a fitted effect of over 55% in size
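Human K18 P301L fragment (15 uM unlabeled plus 0.24 uM Alexa 594-labeled) in 100 mM sodium acetate pH 7 with compound, aggregation induced by 20 uM heparin for 6 hr at 37 C. ThT (30 uM) added for 1 hr, then Alexa 594 FP read.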
Tau fluor cs = counter-screen for tau fibril formation inhibitors; 280,000 compounds, 0.93% hits; Potency, µM (top dose mostly 57.7 µM), for the others: at the top dose activity change, negative = decrease; tau K18 P301L Alexa594 fluorescence, heparin fibrillization; note: potency is the fitted concentration of half-maximal effect; nearly all actives have a fitted effect of over 55% in size
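Human tau K18 P301L (15 uM unlabeled, 0.24 uM Alexa 594-labeled) in 100 mM sodium acetate pH 7 with 20 uM heparin, 6 hr at 37 C. ThT 30 uM added, 1 hr ambient; Alexa 594 FP and total fluorescence read at 555/632 nm.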
USP1 inh = inhibitors of human USP1/UAF1 deubiquitinase | O94782 | recombinant USP1/UAF1, Ub-Rhodamine cleavage fluorescence | Potency, µM (titrated, usually from 57.1 µM), for inactives: at the top dose activity change, negative = inhibition, most hits filed as inhibitors | 390,000 compounds, 0.23% hits | AID 743255; note: potency is the fitted concentration of half-maximal effect; nearly all actives have a fitted effect of over 60% in size
Target sequence (O94782 whole entry, looked up): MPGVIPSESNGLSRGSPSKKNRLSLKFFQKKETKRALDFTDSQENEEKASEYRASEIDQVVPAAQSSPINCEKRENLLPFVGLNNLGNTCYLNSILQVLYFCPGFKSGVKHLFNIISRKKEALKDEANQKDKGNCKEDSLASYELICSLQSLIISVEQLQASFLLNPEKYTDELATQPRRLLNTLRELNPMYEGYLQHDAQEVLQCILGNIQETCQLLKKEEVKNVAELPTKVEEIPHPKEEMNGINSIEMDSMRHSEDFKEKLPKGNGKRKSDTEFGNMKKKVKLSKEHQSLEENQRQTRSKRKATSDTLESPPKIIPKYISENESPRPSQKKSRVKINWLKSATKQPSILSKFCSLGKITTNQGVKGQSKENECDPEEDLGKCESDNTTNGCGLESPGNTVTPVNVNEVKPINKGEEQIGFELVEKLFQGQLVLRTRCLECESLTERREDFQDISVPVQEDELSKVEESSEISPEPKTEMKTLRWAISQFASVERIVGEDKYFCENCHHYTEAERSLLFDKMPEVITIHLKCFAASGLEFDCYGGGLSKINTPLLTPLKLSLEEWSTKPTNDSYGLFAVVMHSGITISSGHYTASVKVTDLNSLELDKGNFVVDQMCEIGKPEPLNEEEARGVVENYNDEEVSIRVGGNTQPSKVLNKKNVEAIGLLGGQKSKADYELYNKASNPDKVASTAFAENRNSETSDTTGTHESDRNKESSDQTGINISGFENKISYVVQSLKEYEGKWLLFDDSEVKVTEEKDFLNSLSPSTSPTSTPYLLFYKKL
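1 nM enzyme complex + cpd, 15 min RT; start with Ub-Rho 150nM final; kinetic fluorescence ex 480/em 540, 6 reads q60 s. Buffer 50mM HEPES pH 7.8, 0.5mM EDTA, 0.1 mg/ml BSA, 1mM TCEP, 0.01% Tween-20.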
Tau ThT inhib = inhibitors of human tau fibril formation, thioflavin T binding; P10636; recombinant tau K18 P301L (four-repeat tau fragment), heparin-induced fibrillization, ThT fluorescence; Potency, µM (top dose mostly 57.4 µM), for inactives: top-dose activity, negative = inhibition, actives largely listed as inhibitors; 270,000 compounds, 2.1% hits; note: potency is the fitted concentration of half-maximal effect; nearly all actives have a fitted effect of over 55% in size
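Heparin-induced (20 uM) aggregation of recombinant human K18 P301L tau, 15 uM unlabeled with 0.24 uM labeled, pH 7 acetate buffer, 6 hr at 37 C with compound. Fibrils quantified by 30 uM ThT fluorescence after 1 hr ambient incubation.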
* = called active by the depositor; ? = inconclusive; . = no result shown; [ ] = dose if it differs, or a comment. Only some compounds are listed: those with a hit (about 2.3% of all), similar ones and a draw of the others. Unless noted, calls come from the whole dose curve; as a rule, active = well fitted curve in the direction sought with a large enough effect; inconclusive = small, poorly fitted or top-dose-only effect, or another doubt; inactive = no such curve, though single readings can be large; an effect the other way counts as inactive or inconclusive. % is set by controls: 0 for no effect and ±100 for the full control effect.

SMILES | Coupling enz | Tau FP inhib | Tau fluor cs | USP1 inh | Tau ThT inhib
COC(=O)c1cc2c(C)c(C)c3ccccn3c-2c1C(=O)OC | -3 | 1% | -17% | ? | ?
CC(=O)OCCNc1cc(SC(C)C)c2nonc2c1[N+](=O)[O-] | -5 | 1% | -29% | 1% | ?
COc1ccc(C(=O)NCC(=O)OCC(=O)NC2CCCCCC2)cc1OC | . | . | . | -19% | .
NS(=O)(=O)c1ccc(NCc2c(F)cccc2Cl)cc1 | -1 | 0% | 0% | -13% | -3%
CCCN1C(=O)/C(=C/c2c(N3CCNC(=O)C3CC(=O)OCC)nc3c(C)cccn3c2=O)SC1=S (centres undefined) | -3 | -12% | 3% | ? | 13µM*
COc1ccc(Cl)cc1NC(=O)c1c(NCc2ccc(C)o2)sc2c1CCCCC2 | . | -12% | -21% | -9% | ?
Cc1nnc(SCC(=O)Nc2ccc(Br)cc2)[nH]c1=O | . | -2% | -4% | -9% | 11%
CCCN(CCC)C(=O)c1cc([N+](=O)[O-])cc2c1-c1ccc([N+](=O)[O-])cc1C2=C(C#N)C#N | -32* | ? | ? | ? | 32µM*
Cc1ccc(NC(=O)CN2C=NS(=O)(=O)c3ccccc32)cc1 | . | -11% | -10% | -25% | 0%
COc1ccccc1N1C(=O)C(Cl)=C(Nc2ccccc2O)C1=O | -3 | 28µM* | ? | -20% | 13µM*
Cc1cc(/C=C2\SC(=S)NC2=O)c(C)n1-c1ccc(O)cc1 | 4 | 11% | 22µM*[quencher] | -19% | 7.9µM*
CCOC(=O)c1c(NC(=O)CSc2nnnn2-c2ccc(OC)cc2)sc(C)c1C | -8 | ? | -27% | -18% | 32µM*
COc1ccc(C(C)=O)c2c(O)cccc12 | -37* | 6% | -14% | -1% | ?
CCOc1c(Cl)cc(CNc2ccc(N3CCCC3)cc2)cc1OC | -30 | 7.9µM* | ? | -33% | 3.2µM*
COc1ccc(Cl)cc1C(=O)NCc1nc(-c2cccc(C)c2)no1 | . | ? | ? | -13% | -12%
COc1ccc(NC(=O)c2c(NCc3ccc(C)o3)sc3c2CCCCC3)c(OC)c1 | . | ? | ? | -16% | 18µM*
Cc1ccc2cccc(NC(=O)COc3ccccc3[N+](=O)[O-])c2n1 | . | -1% | -7% | -24% | -6%
O=[N+]([O-])c1ccc(-n2nnnc2-c2ccccc2)cc1 | 0 | 10% | -4% | -16% | -5%
CCOc1ccc(N/C=C/C(=O)c2ccccc2)c([N+](=O)[O-])c1 | -1 | -9% | ? | -5% | 1.4µM*
Cn1cnc2c(=O)oc3ccc(S(=O)(=O)N4CCN(c5ccccc5F)CC4)cc3c21 | . | -8% | 9% | -13% | 17%
CCSc1ncc(/C=N/Nc2ccc(F)cc2)n1C | 1 | 5% | ? | -14% | 8.9µM*
CC(=O)Nc1ccc(NC2=CC(=O)c3ccccc3C2=O)cc1 | -14 | . | . | -9% | .
CCCCCC(=O)Nc1nc(C)c(-c2csc(Nc3ccccc3OC)n2)s1 | -4 | ? | 11µM*[quencher] | -27% | ?
NC(=O)c1sc2nc(-c3ccccc3)ccc2c1N | 0 | . | . | -11% | .
CCCC(=O)C1=C(c2ccc(C)c(C)c2)N(C(=O)CCC)n2c(CC)nnc2S1 | . | -9% | -18% | 3% | ?
SMILES | Coupling enz | Tau FP inhib | Tau fluor cs | USP1 inh | Tau ThT inhib
Cc1nnc(C)c2c(C)n(C(C)c3ccccc3)c(C)c12 (centres undefined) | -33* | 6% | 1% | -8% | -11%
COc1ccc(C(C)(C)C)cc1NC(=O)CCN1C(=O)NC(C)(C)C1=O | . | . | . | -9% | .
CC(COc1ccccc1)OC(=O)Nc1ccccc1 (centres undefined) | . | . | . | -24% | .
O=C(N/N=C/c1cccc(Oc2ccc([N+](=O)[O-])cc2[N+](=O)[O-])c1)c1cncc(Br)c1 | -25 | 4% | 8.9µM*[quencher] | -22% | ?
COc1ccc(CC(=O)Nc2cc(-c3cn4cccnc4n3)ccc2C)cc1OC | . | -2% | -16% | -6% | ?
CCCN(CCC)CC(O)CN(c1ccccc1)S(=O)(=O)c1ccc(C)cc1 (centres undefined) | 3 | 5% | -9% | -10% | -8%
C=CCOc1c(Br)cc(CNc2ccc(NC(=O)C(C)C)c(OC)c2)cc1OC | -45* | 5% | -25% | -16% | ?
CCN(CC)c1ccc(/C=N/Nc2ccccc2)c(O)c1 | -14 | ? | ? | ? | 25µM*
Cc1ccccc1S(=O)(=O)NC1OC(=O)C(Cl)=C1Cl (centres undefined) | -1 | 28µM* | -22% | -28% | 28µM*
Cc1cc(C)n2nc(CC#N)c(C#N)c2n1 | 0 | 3% | 6% | -26% | -3%
O=c1c2c3c(sc2ncn1/N=C/c1ccc([N+](=O)[O-])o1)CCCC3 | -8 | -15% | ? | -6% | 20µM*
CCN1CCN(C(c2cccc(OC)c2)c2c(O)cc(C)n(Cc3ccco3)c2=O)CC1 (centres undefined) | . | ? | 0% | -15% | ?
O=C1OC(Nc2ccc3c(c2)OCO3)c2ccccc21 (centres undefined) | -3 | ? | ? | -6% | 13µM*
CCC(COC)Oc1cc(NCc2ccccc2)c2ncn(C(C)C)c2c1 (centres undefined) | . | . | . | 13µM* | .
CC(=O)Nc1ccc(N2CCCC2)cc1 | -32* | ? | ? | -7% | 28µM*
Clc1ccccc1Cc1noc(CN2CCN(Cc3ccccn3)CC2)n1 | 2 | 0% | 1% | -15% | -12%
CCC(C)NC(=O)CN1C(=O)c2cccc3cccc1c23 (centres undefined) | 1 | . | . | -18% | .
Cc1cc(N2CCN(C)CC2)nc2ccc(NC(=O)c3ccc(C(C)(C)C)cc3)cc12 | . | 13% | ? | 8% | ?
CCc1cc(-c2[nH]ncc2-c2ccc3c(c2)OCO3)c(O)cc1O | -9 | ? | 14µM*[quencher] | -6% | ?
CN(C)c1ccc(/C=N/n2ncc3ccccc32)cc1 | 0 | 14% | ? | 12% | 4µM*
Cc1cc2nc3c(=O)n(CCc4ccccc4)c(=O)[nH]c3nc2cc1N | -22 | ? | 8.9µM*[quencher] | 18µM* | .
COC(=O)c1cc(S(=O)(=O)N2CCOCC2)c(Cl)cc1N1CCOCC1 | 5 | 2% | -3% | -8% | -4%
CCN1/C(=C/C(C)=C/c2sc3ccccc3[n+]2CC)Sc2ccccc21 | 1 | ? | 0.45µM*[fluorescent] | ? | 1.6µM*
Cc1ccc(N(CC(=O)N/N=C/c2cccc(Br)c2)S(C)(=O)=O)cc1 | -31* | ? | -14% | -11% | 7%
COc1cccc(=O)c2c(C)n(-c3ccc(C(=O)O)cc3)c(C)c12 | -12 | ? | -14% | -19% | 16µM*
